# NFkB transloc pot = enhances IL-1B driven NFkB nuclear translocation. HUVEC IL-1B NFkB p65 nuclear translocation imaging. activation, % at 2 µM. hit rate 0.3% among 94,000;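 active means activation above 40%, about the mean plus 3 SD, also judged a hit on visual image review; inconclusive means activation above 40% but not a hit on visual review; inactive means activation not above 40% and no visual hit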;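 further: percent activation is computed from the nuclear over cytoplasmic p65 intensity ratio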
# PTK2B oligo ant = antagonists of human Pyk2 oligomerization; AID 1347419; Q14289; Q293 cells, Pyk2 FERM NanoBiT luminescence; stronger effect = lower value; hit rate 0.83% among 99,000; z-score (the deposit names both 25 µM and 10 µM);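 active means Z-score of -3 or lower, scaled per plate to the spread of control and sample wells; inactive means z-score above -3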;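 further: negative z-score means lost luminescence so less FERM oligomerization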
# PLK1 kinase inh = PLK1 (human) kinase inhibition; P53350; recombinant PLK1 kinase, TR-FRET peptide phosphorylation; inhibition, % at 10 µM; hit rate 0.53% among 97,000;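 active means inhibition of 50% or more in the single-concentration screen; inactive means inhibition below 50%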;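 further: 0% = DMSO max control and 100% = H-89 dihydrochloride min control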
# IL1B NFkB inh = blocks IL-1B driven NFkB nuclear translocation in HUVEC cells. HUVEC IL-1B NFkB p65 nuclear translocation imaging. hit rate 0.43% among 94,000. inhibition, % at 2 µM;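 active means inhibition above about 30% together with a positive call from visual inspection of the well image, limit read from the data; inconclusive means inhibition above a set limit but visual check negative; inactive means inhibition not above a set limit, visual check negative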;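 further: nuclear over cytoplasmic p65 intensity ratio measured by imaging; 0% = IL-1B stimulated DMSO wells and 100% = unstimulated DMSO wells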
# Plk1 PBD FP = blocks phosphopeptide binding to human Plk1 polo box domain | Plk1 PBD phosphopeptide binding, fluorescence polarization | hit rate 0.13% among 97,000 | AID 693 | inhibition, %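 (tested at about 20 µM)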; in the data active means inhibition above about 34%, passing the limit was not always enough
# HUVEC tox IL1B = HUVEC cytotoxicity counter-screen, IL-1B stimulated; HUVEC cell count loss, Hoechst imaging; cell count reduction, % at 2 µM; hit rate 0.41% among 94,000; AID 845;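 active means cell count reduction more than 3 SD above the screen-wide mean, cut at about 70% in these data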;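 further: normalized per plate to untreated control cells as the no-loss baseline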
# Starred values were filed as active, the others as inactive; ? = inconclusive; . = no result given. Rows were chosen to be rich in hits. Some 2.2% of all compounds tested hit in one or more screens of this group.
SMILES,NFkB transloc pot,PTK2B oligo ant,PLK1 kinase inh,IL1B NFkB inh,Plk1 PBD FP,HUVEC tox IL1B
CC1CCN(c2ccccc2N)CC1,-4,0.07,-10,4,2,-10
O=C(NCCCCCCNC(=O)c1ccc(Br)s1)c1ccc(Br)s1,4,0.08,-7,-4,13,0
O=C(CCC(=O)N(CC(=O)NC1CCCC1)C1CCCC1)Nc1ccccn1,127*,0.2,-6,-127,-1,6
COCCn1c(SCC(=O)Nc2sccc2C(N)=O)nc2cc(Cl)ccc2c1=O,3,-3*,10,-3,-11,2
COc1ccc(S(=O)(=O)Nc2ccc3c(c2)COC3=O)cc1OC,0,-0.08,-2,0,-14,13
COc1cc(-c2c(C#N)c(N)nc3c2CCCC3)cc(OC)c1OC,-11,0.1,-10,11,-17,19
CC12Cc3ccc4ccccc4c3C=C1C[N+](C)(C)C2 (configuration not stated),-49,0.15,-4,49*,2,-3
Cc1c(-c2ccccc2)oc2c(C(=O)N3CCN(c4ccccc4F)CC3)cccc2c1=O,.,-0.98,.,.,.,.
COCc1cc(Sc2c(Cl)cccc2Cl)nc(-c2ccccc2)n1,7,-1.1,-10,-7,-4,88*
c1ccc(CNc2nc3ccccc3n2CCN2CCOCC2)nc1,4,1.1,2,-4,-28,-2
COC(=O)C1CCN(C(=O)COC(=O)CCc2nc3ccccc3c(=O)[nH]2)CC1,.,-0.04,.,.,.,.
CC(C)c1ccc(-c2nc(N3CCCCCC3)nc3n[nH]c(N)c23)cc1,24,-4.3*,5,-24,15,-6
Cc1nc(S(=O)(=O)N(C)Cc2ccccc2)c(C#N)c(C)c1Cl,-31,-0.1,-11,31*,-15,-8
O=C(Oc1cc(=O)n2ccccc2n1)c1ccccc1,.,-0.04,.,.,.,.
Cc1[nH]c(=O)c(C(=O)/C=C/c2ccccc2F)c2c1CCCC2,-8,-2.5,-11,8,-22,-38
OC1CCCN(c2c3c(nc4cc(-c5cccc(Cl)c5)nn24)CCC3)C1 (configuration not stated),-13,-3.2*,-16,13,8,5
O=C(O)C1CCCN(S(=O)(=O)c2ccc(Cl)s2)C1 (configuration not stated),?,.,-14,-50,22,-27
Cc1ccc2nc(NC(=O)CNS(=O)(=O)c3ccc(Br)s3)sc2c1,-5,-0.31,-4,5,18,-15
CSC1=C(C#N)C(c2ccccc2Cl)C(C(C)=O)=C(C)N1 (configuration not stated),13,-3.1*,-9,-13,-24,-40
N#Cc1ccccc1Sc1ccccc1C(=O)OCc1nnc(-c2ccccc2)o1,2,-3.7*,-2,-2,-14,-16
O=C(Nc1ccc(NC(=S)NC(=O)C(c2ccccc2)c2ccccc2)cc1)c1ccccc1,-6,-1.4,-6,6,-28,-4
CCOC(=O)C1=C(CSc2nc(CC)c(C)cc2C#N)OC(N)=C(C#N)C1c1ccccc1 (configuration not stated),20,-1.1,-8,-20,21,-21
COc1cc(/C=C2/SC(=NCc3ccccc3)N(Cc3ccccc3)C2=O)ccc1O,-19,-0.64,-3,19,-108,-4
Cn1c(=O)c2c(ncn2Cc2ccccc2)n(C)c1=O,-10,.,0,10,-10,-18
CC(C)(C)c1csc(NC(=O)Cn2c(=O)oc3ccccc32)n1,-9,-3.4*,-14,9,-4,19
SMILES,NFkB transloc pot,PTK2B oligo ant,PLK1 kinase inh,IL1B NFkB inh,Plk1 PBD FP,HUVEC tox IL1B
O=C(COC(=O)CNS(=O)(=O)c1ccc(F)c(F)c1F)Nc1ccc(OC(F)F)cc1,.,0.77,.,.,.,.
Cc1nn(-c2ccccc2)c(C)c1/C=N/n1c(-c2ccc(C(C)(C)C)cc2)n[nH]c1=S,-4,-3.9*,-7,4,26,-9
Nc1ccc(C(=O)OC2CCOC2=O)cc1[N+](=O)[O-] (configuration not stated),.,0.17,.,.,.,.
Cc1ccccc1NC(=O)CSc1nc(N)c(C#N)c(-c2cccs2)c1C#N,1,-3.7*,-242,-1,2,-18
O=C(CCN1C(=O)c2ccccc2C1=O)N1CCN(C2c3ccccc3-c3ccccc32)CC1,-4,-1.8,-7,4,-7,-16
Cc1ccc(C)c(NC(=O)CSc2nnc(-c3ccccc3)n2N)c1,16,0.87,-4,-16,2,-55
COc1cc(-c2c(C#N)c(=O)[nH]c3c2c(C)nn3-c2ccccc2)ccc1O,0,-3.3*,-5,0,-5,6
Cc1nc2ccc(NC(=O)N3CCOCC3)cc2s1,-51,-0.79,-8,51*,-36,-39

# Bioassay records from PubChem BioAssay.
